The record followed here is PubChem BioAssay (Tox21).

Records with an inconclusive call do not appear. Values without a mark were called inactive. Activity calls are given as the source filed them. Calls come from the whole dose curve; as a rule, active = well fitted cell-killing curve with a large enough effect in the repeat runs (not every such curve was filed as active); inconclusive = weak or mixed curves, or effect the other way; inactive = no such curve, though single readings can be large or run the other way.
% is set by controls: 0 for no effect and ±100 for the full control effect; potency is the fitted concentration of half-maximal effect.

A short description of this assay: qHTS assay to identify small molecule antagonists of the farnesoid-X-receptor (FXR) signaling pathway - cell viability counter screen (AID 743221). Note: nearly all actives have a fitted effect of over 50% in size. Particulars: FXR-bla HEK293T viability, CellTiter-Glo luminescence, 16 h; series mostly up to 62.6 µM; activity change, negative = cytotoxicity: at the top concentration. The source says:
National Center for Advancing Translational Sciences [NCATS]
NIH Chemical Genomics Center [NCGC]
U.S. Environmental Protection Agency [EPA]
National Institutes of Environmental Health Sciences [NIEHS]
National Toxicology Program [NTP]
U.S. Food and Drug Administration [FDA]
The farnesoid-X-receptor (FXR), a nuclear hormone receptor, is highly expressed in liver, intestine, kidney and adrenal cortex. Natural ligands of FXR are the bile acids (Cholic acid, Chenodeoxy cholic acid etc). FXR is an important regulator of diverse metabolic pathways, including the bile acid homeostasis, lipid and glucose metabolisms. FXR regulates the expression of target genes by binding either as a monomer or as a heterodimer with the retinoid X receptor (RXR). Numerous studies have reported that FXR exerts protective function during cholestasis, diabetes, liver regeneration, and cancer. To identify compounds that inhibit FXR signaling, GeneBLAzer FXR-UAS-bla HEK 293T cell line (Invitrogen, Carlsbad, CA) containing a beta-lactamase reporter gene under the control of a UAS response element was used to screen the Tox21 10K compound library. The cytotoxicity of the Tox21 compound library against the FXR-bla cell line was tested in parallel by measuring the cell viability using CellTiter-Glo assay in the same wells.
Tox21 Assay Protocol Summary:
FXR-bla cells were dispensed at 5000 cells/5uL/well in 1536-well black wall/clear bottom plates using a Multidrop Combi (Thermo Fisher Scientific, Waltham, MA) dispenser. After the assay plates were incubated at 37 C and 5% CO2 for 5 h, 23 nL of compounds dissolved in DMSO, positive controls or DMSO only was transferred to the assay plate by a Pintool station (Kalypsys, San Diego, CA), followed by addition of 1 uL Chenodeoxycholic acid (50 uM, final concentration in the wells). The assay plates were incubated at 37C for 16 h. After 1 uL of LiveBLAzerTM B/G FRET substrate was added using a Bioraptr Flying Reagent Dispenser (FRD) workstation (Beckman Coulter, Indianapolis, IN), the plates were incubated at room temperature for 2 h, and fluorescence intensity was measured by an Envision plate reader (PerkinElmer, Shelton, CT). For cell viability readout that measures cytotoxicity, 4uL/well of CellTiter-Glo reagent was added into the assay plates using a Bioraptr FRD. After 30 min incubation at room temperature, the luminescence intensity in the plates was measured using a ViewLux plate reader (PerkinElmer).
For the compound `CCCCC(CC)COC(=O)COc1ccc(Cl)cc1Cl` (stereo not given), the “activity change, negative = cytotoxicity” value is -10.5% [at 81.1 µM]. Still for that read-out and setting: in the case of `OC[C@H]1O[C@@H](OCCc2ccc(O)cc2)[C@H](O)[C@@H](O)[C@@H]1O` it was -7.58%.

Turning to `CCCNCC(O)COc1ccccc1C(=O)CCc1ccccc1` (stereo not given), the “activity change, negative = cytotoxicity” value was -14.3%. On the same count and under the same terms, the value for `c1ccc(-c2ccccn2)nc1` was -12.3%. Same read-out and setting: the value for `C[Si](C)(CCCN)O[Si](C)(C)CCCN` was -3.4%. Same read-out and setting: the value for `CC(=O)NO` was -2.13%; that for `COc1cc2nc(N3CCN(C(=O)C4COc5ccccc5O4)CC3)nc(N)c2cc1OC` (stereo not given) was 5.33%; that for `O=C1CCC(=O)O1` was -2.05% [at 81.1 µM]. Turning to `CCO[Si](CCCCl)(OCC)OCC`, the “activity change, negative = cytotoxicity” value is 9.55%. Consider `NCC(=O)CCC(=O)O`, for which the “activity change, negative = cytotoxicity” value is -0.0574%. On the same count and under the same terms, in the case of `C/C=C/C(=O)CC` it was -0.419% [at 13.2 µM]. As to `Nc1ncn([C@H]2C[C@H](O)[C@@H](CO)O2)c(=O)n1`, the “activity change, negative = cytotoxicity” value is 0.216%. On the same count and under the same terms, in the case of `CN(C)c1ccc(CCO)cc1` it was 2.57%; in that of `Nc1ccc([N+](=O)[O-])c(C(F)(F)F)c1`, -2.51%. Regarding `CCc1c(C(=O)NN2CCCCC2)nn(-c2ccc(Cl)cc2Cl)c1-c1ccc(Br)cc1`, the Potency was 24.5 µM (active). Take `CCC(=O)O[C@]1(C(=O)CCl)[C@@H](C)C[C@H]2[C@@H]3CCC4=CC(=O)C=C[C@]4(C)[C@@]3(F)[C@@H](O)C[C@@]21C`: the “activity change, negative = cytotoxicity” value is -8.7%. In the case of `Cc1cccc(C)c1OCC(=O)N[C@@H](Cc1ccccc1)[C@@H](O)C[C@H](Cc1ccccc1)NC(=O)[C@H](C(C)C)N1CCCNC1=O`, the Potency is 23.7 µM (active).

In the case of `C[C@H]1C[C@H]2[C@@H]3CCC4=CC(=O)C=C[C@]4(C)[C@@]3(Cl)[C@@H](O)C[C@]2(C)[C@@]1(O)C(=O)CO`, the “activity change, negative = cytotoxicity” value was 1.43%. As to `Cc1cccc(C)c1NC(=O)CN(CC(=O)O)CC(=O)O`, the “activity change, negative = cytotoxicity” value is 4.63%. The same measure, in the same setting: the value for `COc1cc(Cl)ccc1Oc1ccc(Cl)cc1Cl` was -2.35%; that for `O=C(O)C(S)C(S)C(=O)O` (stereo not given) was 0.795%; that for `CCN(CC)c1ccc(C(=C2C=CC(=[N+](CC)CC)C=C2)c2cc(S(=O)(=O)O)ccc2S(=O)(=O)[O-])cc1` was -12.3%.

For the compound `C[C@@H]1C[C@H]2O[C@@]3(O[C@@H]2C(C)(C)O)[C@H](O)[C@@]2(C)[C@@H]4CC[C@H]5C(C)(C)[C@@H](O[C@@H]6OC[C@@H](O)[C@H](O)[C@H]6O)CC[C@@]56C[C@@]46CC[C@]2(C)[C@@H]13`, the “activity change, negative = cytotoxicity” value was -0.444%. Same read-out and setting: in the case of `Brc1c2ccccc2cc2ccccc12` it was 7.83% [at 81.1 µM]. Same read-out and setting: the value for `CCN(CC)CCOC(=O)C(c1ccccc1)C1CCCCC1` (stereo not given) was -17.6%; that for `COC(C)(C)CCO` was -16.4%. On to `CCCCCCCC/C=C\CCCCCCCC(=O)OCC`, for which the “activity change, negative = cytotoxicity” value was 21.8%. On the same count and under the same terms, in the case of `CCNc1cc(O)ccc1C` it was 1.15%; in that of `C/C(=C(\CCOP(=O)(O)O)SC(=O)c1ccccc1)N(C=O)Cc1cnc(C)nc1N`, 0.132% [at 5.95 µM]. On the same count and under the same terms, the value for `CCC(Cl)CCC(Cl)C(Cl)CC(Cl)C(Cl)C(Cl)CCl` (stereo not given) was -0.136%; that for `COC(=O)c1ccc(I)cc1S(=O)(=O)NC(=O)Nc1nc(C)nc(OC)n1` was -0.704%. On the same count and under the same terms, in the case of `CCCCc1nc2cccnc2n1Cc1ccc(-c2ccccc2-c2nnn[nH]2)cc1` it was 5.34%; in that of `CC(C)=CCC/C(C)=C/CC/C(C)=C/CO`, -14.2%; in that of `CC(C)(CO)[N+](=O)[O-]`, 1.67%. `CC[N+](C)(CC)CCOC(=O)C(O)(c1ccccc1)C1CCCCC1` (stereo not given): the “activity change, negative = cytotoxicity” value is -2.53%. Same read-out and setting: the value for `O=C(O)C1(C(=O)O)CCC1.[NH2-].[NH2-].[Pt+2]` was 5.28%. Same read-out and setting: in the case of `Brc1c2ccccc2c(Br)c2ccccc12` it was -3.74% [at 5.95 µM]; in that of `COc1cc(Cl)c(OC)cc1N`, 7.29%. Same read-out and setting: in the case of `c1ccc(CNCCNCc2ccccc2)cc1` it was 6.7%. Turning to `Clc1ccc2c(c1)CCc1cccnc1C2=C1CCNCC1`, the Potency was 29.8 µM (active).
